The entries come from a sample that favours hits as a whole.
SF-1 inh: blocks the human nuclear receptor SF-1 | CHO-K1 Gal4-SF-1 LBD luciferase reporter | inhibition, % at 10 µM | 65,000 tested, 0.55% active;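 active = inhibition above the mean inhibition of all tested compounds plus 3 SD, cut at about 48% in these data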;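 note: 0% = SF-1 transfected cells with DMSO and 100% = mock-transfected cells lacking SF-1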
Target sequence (Q13285 whole entry, looked up, the tested form may be a part): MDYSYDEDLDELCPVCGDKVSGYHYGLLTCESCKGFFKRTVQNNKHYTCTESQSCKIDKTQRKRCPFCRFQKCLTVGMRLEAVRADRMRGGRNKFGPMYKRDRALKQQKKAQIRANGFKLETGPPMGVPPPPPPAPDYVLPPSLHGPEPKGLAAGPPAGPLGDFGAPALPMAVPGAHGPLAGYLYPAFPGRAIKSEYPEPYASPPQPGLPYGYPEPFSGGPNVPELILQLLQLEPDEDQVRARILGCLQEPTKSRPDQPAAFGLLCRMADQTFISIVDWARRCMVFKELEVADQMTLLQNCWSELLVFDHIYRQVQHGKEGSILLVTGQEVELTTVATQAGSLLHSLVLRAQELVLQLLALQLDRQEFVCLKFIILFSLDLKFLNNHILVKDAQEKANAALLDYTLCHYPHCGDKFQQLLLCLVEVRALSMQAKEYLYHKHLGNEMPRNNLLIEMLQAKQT
Numbers without * were called inactive.

SMILES	SF-1 inh
COc1ccc(N(C)S(=O)(=O)c2c(C)[nH]c(=O)[nH]c2=O)cc1	-4.4
O=C1c2ccccc2C(=O)N1CCCSc1nc2ccccc2o1	2.1
COCCCNC(=O)c1ccc(NS(C)(=O)=O)cc1	2.1
O=C(Nc1ccc(S(=O)(=O)N2CCOCC2)cc1)c1cccs1	-1.4
Cc1ccccc1-c1nc2cc(N)ccc2o1	-57.8
Cc1ccc(NC(=O)c2ocnc2C)cc1Cl	-71.9
CC(C)OC(=O)CSc1nnnn1-c1ccc2c(c1)OCCO2	-69.0
O=C(O)c1cccc(COc2ccc(CO)cc2Cl)c1	94.4*
COc1cc(C2NC(=O)NC(O)(C(F)(F)F)C2C(C)=O)cc(OC)c1OC (stereo unspecified)	-11.3
CCOc1ccc(C2=Nn3c(nnc3-c3ccccc3OC)SC2)cc1	72.9*
COc1cc(C2C(C#N)=C(N)Oc3cc(N(C)C)ccc32)cc2c1OCO2 (stereo unspecified)	59.0*
CCN(CC)Cc1c[nH]c2c(C(=O)OC)cccc12	-9.1
CCOc1cccc(C(=O)Nc2cccc(-c3nnc(-c4ccc(C)cc4)o3)c2)c1	11.0
O=C(c1ccncc1)N1C2C=CC(C2)C1(C(F)(F)F)C(F)(F)F (stereo unspecified)	-12.2
Clc1cc(Cl)c2nc(N3CCOCC3)sc2c1	-57.5
CN(CC(=O)N1CCN(c2ccccc2)CC1)S(=O)(=O)c1cnc[nH]1	6.4
COc1ccc(CN(C(=O)c2ccccc2OC)C2CCS(=O)(=O)C2)cc1 (stereo unspecified)	8.2
CCOC(=O)c1c(C)[nH]c(C(=O)COC(=O)C2CC2C)c1C (stereo unspecified)	-53.5
COc1cccc(-c2c(NC(=O)c3ccco3)n(-c3ccc(C)cc3)nc(C)c2=O)c1	16.7
O=C(Nc1ccccc1)N(O)c1ccc(Cl)cc1	-58.1
CC1CCN(c2ccc(NC(=O)c3cccnc3)cc2)CC1	-58.9
CCOC(=O)c1ccccc1NC(=O)c1ccc(NS(C)(=O)=O)cc1	-3.3
Cn1c(=O)oc2cc(S(=O)(=O)N3CCC(N4CCCCC4)CC3)ccc21	25.7
CC(C)OC(=O)Cn1c(=O)oc2ccccc21	-6.7
CCC1(CC)C(=O)NC(=O)NC1=NCCc1ccc(O)cc1	3.7
SMILES	SF-1 inh
COCCn1c(C)cc(C(=O)CN2C(=O)NC3(CCCCCCC3)C2=O)c1C	-42.6
Cc1ccc(NC(=O)c2cnn(-c3ccccc3)c2NC(=O)c2ccco2)cc1C	-4.2
O=S(=O)(NCc1csc(-c2ccccc2)n1)c1ccc(Cl)s1	11.7
O=C1CC(NCCN2CCOCC2)C(=O)N1Cc1ccc(N2CCCC2=O)cc1 (stereo unspecified)	-3.6
CC1Cc2ccccc2N1C(=O)CCNS(=O)(=O)c1cccc2nsnc12 (stereo unspecified)	6.9
COC(=O)c1c(C)[nH]c(C(=O)OCc2ccc(F)cc2)c1C	-59.8
COc1ccc(-c2cc(C(=O)OC3CCOC3=O)c3ccccc3n2)cc1OC (stereo unspecified)	-5.9
COc1cccc(-n2nnnc2SCC(=O)Nc2cccc(C)n2)c1	1.2
CCOc1ccc(OCc2cccc(C(=O)O)c2)cc1	94.8*
Cn1nc(C(C)(C)C)cc1C(=O)NCc1ccc(N2CCCC2=O)cc1	69.4*
CC(=O)C1=C(c2ccccc2)NC(=O)NC1c1ccccc1OCC#N (stereo unspecified)	6.2
CCSc1nnc(NC(=O)c2nn(C(C)C)c(=O)c3ccccc23)s1	8.5
CCOC(=O)C1CCN(c2cc(=O)n(C3CCCCC3)c(=O)[nH]2)CC1	-12.5
CC1N/C(=C\C(=O)c2ccccc2)N(O)C1(C)C (stereo unspecified)	-30.2
Cc1sc(NC(=O)c2ccco2)c(C(c2cccnc2)N2CCN(c3ccc(F)cc3)CC2)c1C (stereo unspecified)	48.4*
CCOC(=O)c1c(N)sn(-c2ccccc2C)c1=S	-0.2
CN(Cc1ccccc1)C(=O)CCNS(=O)(=O)c1ccc2c(c1)oc(=O)n2C	6.9
CCOC(=O)c1cc2sccc2n1CCCN1C(=O)c2ccccc2C1=O	2.1
Nc1nc(CSc2ccccn2)nc(Nc2ccccc2)n1	-58.4
CCCCNC1C(CC)C(CCC)C(C#N)(C#N)C1(C#N)C#N (stereo unspecified)	22.3
CN(CC1CCCO1)S(=O)(=O)c1ccc(C(=O)Nc2nc(-c3ccccn3)cs2)cc1 (stereo unspecified)	70.1*
COc1ccc2[nH]c(=O)c(CN(C(=O)c3ccco3)C3CCCCC3)cc2c1	10.0
FC(F)C(F)(F)C1=CC(c2cccs2)=NCCN1	9.9
O=C(Cn1cnc2sc(-c3ccccc3)cc2c1=O)NCc1ccco1	-37.9
N#C/C(=C\c1ccc(O)c(O)c1)C(=O)NCCCc1ccccc1	69.1*
SMILES	SF-1 inh
Cc1occc1C(=O)Nc1ccc2c(c1)OCO2	-53.4
CCOc1ccc(OCc2cccc(C(=O)N3CCOCC3)c2)cc1	61.6*
O=C(CN1C(=O)C2CC=C(Cl)CC2C1=O)N1CCOCC1 (stereo unspecified)	2.4
COc1cc2c(cc1NC(=O)CSc1nnnn1-c1ccccc1)oc1ccccc12	84.1*
COc1ccc(-n2ncc3c(NCc4ccccn4)ncnc32)cc1	-56.4
CCOc1cccc(C(=O)Nc2nnc(-c3ccco3)s2)c1	-11.2
Cc1ccc(C(C)C)c(OCCNc2nc3c(c(=O)n(C)c(=O)n3C)n2C)c1	48.9*
CCOc1cccc(-c2nnc(SCC(=O)Nc3ccc(OC)c(OC)c3)n2N)c1	10.7
CCN(CC)c1ccc(-c2nn3c(-c4ccccc4OC)nnc3s2)cc1	66.8*
O=C(CNc1ccc(Oc2ccccc2)cc1)N1CCOCC1	-9.5
CN1CCN(C(=O)c2cccc(COc3cc(Cl)ccc3Cl)c2)CC1	-69.2
c1ccc(-n2c(Cc3cn4ccsc4n3)nnc2N2CCOCC2)cc1	-5.9
O=C(/C=C\Nc1ccccn1)c1ccc(Cl)cc1	64.1*
O=C(/C=C\Nc1ccc2c(c1)OCO2)c1ccccn1	83.1*
COc1ccc(N2CCN(C(c3cccs3)C(C)NC(=O)c3ccco3)CC2)cc1 (stereo unspecified)	-16.5
Cn1cc(C(=O)NCCN2CCN(c3ccccc3F)CC2)c2c3ccccc3n(C)c2c1=O	-4.7
COc1ccc(N2CCN(C(=O)CN3C(=O)C4CC=CCC4C3=O)CC2)cc1 (stereo unspecified)	-3.7
Cn1ncc2c(Nc3ccc(-c4ccccc4)cc3)ncnc21	-60.4
COc1ccc(-c2noc(CCCC(=O)NCCc3ccccc3)n2)cc1OC	60.0*
COc1ccc(OC)c(NC(=O)CSc2nnnn2-c2ccc3c(c2)OCO3)c1	90.9*
COc1ccccc1OCC(=O)Nc1ccc(S(=O)(=O)Nc2nc(C)cc(C)n2)cc1	3.3
O=C(CCOc1ccccc1)Nc1ccc(S(=O)(=O)N2CCCC2)cc1	-1.5
Cc1ccccc1NC(=O)CSc1[nH]c(=O)cc(C)c1C#N	0.0
COc1cccc(CC(NC(C)=O)C(=O)NC2CCN(c3c4c(nc5ncnn35)CCC4)CC2)c1 (stereo unspecified)	-71.8
CCN1CCN(c2ncnc3c2cnn3-c2ccccc2)CC1	-56.5
SMILES	SF-1 inh
c1ccc(-n2ncc3c(NC4CCCCCC4)ncnc32)cc1	-90.9
CN(C)S(=O)(=O)c1cccc(C(=O)C2=C3SC=C(c4ccccc4)N3CC2)c1	-3.6
CCC(=O)Nc1ccc(-c2nnc(-c3ccccc3)o2)cc1	-33.6
CCc1sc(C(=O)N2CCN(S(C)(=O)=O)CC2)cc1Br	5.2
COc1ccccc1-c1nn2c(-c3ccco3)nnc2s1	-59.1
O=C(O)c1ccc2c(c1)C(=O)N(Cc1ccccc1)C2=O	-4.6
Cc1noc(C(=O)Nc2ccc3c(c2)OCO3)c1Cl	-60.6
Cc1ccc(Cl)cc1NC(=O)CSc1nnc(C)n1-c1ccccc1	15.5
COc1ccccc1-c1nnc2n1N=C(c1ccc(O)c(O)c1)CS2	66.6*
OC(COCC1COc2ccccc2O1)CN1CCN(c2ccccn2)CC1 (stereo unspecified)	3.2
CCc1nc(NCc2ccccn2)c2oc3ccccc3c2n1	14.0
CC1CC(C)CN(c2ncnc3c2cnn3-c2ccc(Cl)cc2)C1 (stereo unspecified)	-70.8

Bioassay records from PubChem.
